Measurements taken from the supplement of paper PMC11417369.
In all, about 25,000 sequences were measured (“ln(normalized median fluorescence intensity)”: median about 9.7, highest 2% from about 11 on). Many of the other results were omitted from the sample, so the highest values are more common in it than they were.

Test system: PfAP2-HC AP2 domain (GST-tagged)
Assay: gcPBM binding intensity (ln(normalized median fluorescence intensity)); higher = stronger DNA binding
Method in brief: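 For binding intensity, the highest Masliner-normalised natural-log median intensity across replicate spots of either probe orientation was taken. Protein bound to the array was stained with Alexa488 anti-GST antibody and scanned at 488 nm. The protein, GST-tagged P. falciparum DNA-binding domains from E. coli at about 25 μg on average, had been applied for 1 h to an Agilent 4 × 180k array of primer-extended double-stranded 36-bp intergenic genomic probes and negative controls.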

First: TGAACACACGAGCACACACACACATCTATATTTATA [CACACA_site6607]
Second: TACATACATACATACACACACACATCTATATTTATA [CACACA_site6171]
The “gcPBM binding intensity (ln)” value of the first is higher: 11.1 for the first, 10.6 for the second.

Compared with “TTATACTAAATGAACACACACACATCTATATTTATA [CACACA_site6199]”, “ATAAATAAAGGACACACACACACACTAGAAAAAAAA [CACACA_site5450]” is higher in “gcPBM binding intensity (ln)” value: 10.3 for the first, 11.1 for the second.

First: AAAAATAAAGGATATACACACTAATTATATATATAT [CACACA_site5550]
Second: AAAAAAGAAAAAAGGACACACATAAATATACACCCG [CACACA_site5590]
The “gcPBM binding intensity (ln)” value of the first is lower: 9.91 for the first, 10.2 for the second.

Going from “GTAGAGAAAAAAATGTGGACACAAAAAATAAAAAGG [XGTACX_site4058]” to “ATAAATAAAGGACACACACACACACTAATAAAAAAA [CACACA_site8840]”, the “gcPBM binding intensity (ln)” value rises from 9.79 to 11.4.

Compared with “AAAAAAATAAAGGATATACACACTAATTATATATAT [CACACA_site2812]”, “ATATGTTTTGTTTACGTGCACTGCTTTGTTTATATA [GTGCAC_site9622]” is higher in “gcPBM binding intensity (ln)” value: 9.81 for the first, 10.5 for the second.

Going from “ATATTTATTTATAATTGTACTAATAATATATTTTAA [XGTACX_site587]” to “TTTCCTTACCCTTTCCTGGTGTAGAAATTATACTCT [TGCATGCA_negctrl_site116]”, the “gcPBM binding intensity (ln)” value rises from 9.51 to 9.61.

Going from “TATTTCATCTTTTAAGAAGGTACCCATATGTCATAT [GTGCAC_negctrl_site403]” to “TTATTTTATTTTAAAAAAAACAATATAAATTCAAAG [GTGCAC_negctrl_site57]”, the “gcPBM binding intensity (ln)” value falls from 9.57 to 9.09.

First: AAATATATATATATAATACACACTAAAGTAACATAA [CACACA_site2870]
Second: ATAATCCTTGGACACACACACACACTAGTAAATAAA [CACACA_site4423]
The “gcPBM binding intensity (ln)” value of the first is lower: 10 for the first, 11.3 for the second.

Going from “ATAATCCTTAAACACACACACACACTAATAAATAAA [CACACA_site8052]” to “TCAAAGCACACATACACACACATATAGATTTATATA [CACACA_site6272]”, the “gcPBM binding intensity (ln)” value falls from 10.8 to 10.2.

Going from “ATCATTTGCTCACGCACACACACATAAAAAGAAAAA [CACACA_site4349]” to “TAAACATTTTTGCACGCACACAAAAAAAAAATAAAA [CACACA_site167]”, the “gcPBM binding intensity (ln)” value rises from 10.2 to 10.3.

Going from “TTATCACATTATTGCACACACATAAAGAAAAAAATA [CACACA_site2841]” to “CATTTGCACCCGCACACACACATAAAAAGAAAAATA [CACACA_site4350]”, the “gcPBM binding intensity (ln)” value rises from 9.94 to 11.1.

First: TTTTATCACATTATTGCACACACATAAAGAAAAAAA [CACACA_site8922]
Second: ATCATTTGCATACGCACACACACATAAAAAGAAAAA [CACACA_site355]
The “gcPBM binding intensity (ln)” value of the first is lower: 9.98 for the first, 10.9 for the second.

First: CATTTGCACACGCACACACACATAAAAAGAAAAATA [CACACA_site6297]
Second: CATTTGCCCAGGCACACACACATAAAAAGAAAAATA [CACACA_site356]
The “gcPBM binding intensity (ln)” value of the first is higher: 11.1 for the first, 10.2 for the second.

Going from “ATGCATAAAAGAAATACACACATAAATATATAAATA [CACACA_site2163]” to “ATATATTTTTAGCACAGTACAATATAATTAAATATA [XGTACX_site6779]”, the “gcPBM binding intensity (ln)” value falls from 9.99 to 9.62.

First: AAAAAAAAAAAAAAAAGTACTAATTGAATATTAAAC [XGTACX_site3383]
Second: TATGTGTTCAGTATTGCACACACACTCCAAAATAAA [CACACA_site8018]
The “gcPBM binding intensity (ln)” value of the first is lower: 9.44 for the first, 10 for the second.

First: TATAAATATGTATATGCATGTGGAATATATAATTAA [TGCATGCA_site226]
Second: GGATTTATTATATATACACACATACATATATATATA [CACACA_site8669]
The “gcPBM binding intensity (ln)” value of the first is lower: 9.69 for the first, 9.88 for the second.

Going from “ATTATATATATCAGGTGTACGTAAAAAAAATGGACG [XGTACX_site1028]” to “TTTTTAATTAACTTTGTAAACTTATATATATATATA [TGCATGCA_negctrl_site311]”, the “gcPBM binding intensity (ln)” value falls from 9.88 to 9.6.

Compared with “AATCGTGTTCTGAATACACACTAATACAAATTTGTA [CACACA_site6058]”, “TGTAGTCTGGAGAAGAGTACACAGTATCTGGTAGCT [XGTACX_site2036]” is lower in “gcPBM binding intensity (ln)” value: 9.75 for the first, 9.72 for the second.

Going from “AATATGTTTTGTTAGGTTGGTGTTGGTAGAATGTTT [CACACA_negctrl_site1563]” to “CATATACATACACATACACACATACAGACATACACA [CACACA_site6919]”, the “gcPBM binding intensity (ln)” value rises from 9.85 to 10.2.

First: TATACAGACAGACACACACACATATATATATATATA [CACACA_site1734]
Second: CATACATACAGACACACACACATATATATATATATA [CACACA_site2920]
The “gcPBM binding intensity (ln)” value of the first is lower: 10.2 for the first, 10.7 for the second.

Compared with “CGCACAGACGGACACACACACACATATATATATATA [CACACA_site5249]”, “TAAACAGACATATAAACACACATATAAACCGACATA [CACACA_site2478]” is lower in “gcPBM binding intensity (ln)” value: 11.1 for the first, 10.3 for the second.

Going from “AGCACAGACGGACACACACACATATATATATATATA [CACACA_site4341]” to “ATTTGGCATGGACACACACACACACCGACAGACATA [CACACA_site4491]”, the “gcPBM binding intensity (ln)” value rises from 10.8 to 11.4.

For “CCCACAGACGGACACACACACACACCGACACATATA [CACACA_site4356]”, the “gcPBM binding intensity (ln)” value was 11.
